Screening results: PubChem, several laboratories
Hits are enriched below; roughly 27% of the tested compounds scored in any of these assays.
EphB4 antag = EphB4-ephrin-B2 interaction antagonism; P54760; EphB4 LBD / TNYL-RAW-Alexa532 peptide, fluorescence polarization; inhibition, % at 7 µM; 0.15% of 97,000 active; AID 720;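 active = inhibition above the screen-wide mean inhibition plus 3 SD, cut at about 15% in these data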
Target sequence (P54760 whole entry, looked up, the tested form may be a part): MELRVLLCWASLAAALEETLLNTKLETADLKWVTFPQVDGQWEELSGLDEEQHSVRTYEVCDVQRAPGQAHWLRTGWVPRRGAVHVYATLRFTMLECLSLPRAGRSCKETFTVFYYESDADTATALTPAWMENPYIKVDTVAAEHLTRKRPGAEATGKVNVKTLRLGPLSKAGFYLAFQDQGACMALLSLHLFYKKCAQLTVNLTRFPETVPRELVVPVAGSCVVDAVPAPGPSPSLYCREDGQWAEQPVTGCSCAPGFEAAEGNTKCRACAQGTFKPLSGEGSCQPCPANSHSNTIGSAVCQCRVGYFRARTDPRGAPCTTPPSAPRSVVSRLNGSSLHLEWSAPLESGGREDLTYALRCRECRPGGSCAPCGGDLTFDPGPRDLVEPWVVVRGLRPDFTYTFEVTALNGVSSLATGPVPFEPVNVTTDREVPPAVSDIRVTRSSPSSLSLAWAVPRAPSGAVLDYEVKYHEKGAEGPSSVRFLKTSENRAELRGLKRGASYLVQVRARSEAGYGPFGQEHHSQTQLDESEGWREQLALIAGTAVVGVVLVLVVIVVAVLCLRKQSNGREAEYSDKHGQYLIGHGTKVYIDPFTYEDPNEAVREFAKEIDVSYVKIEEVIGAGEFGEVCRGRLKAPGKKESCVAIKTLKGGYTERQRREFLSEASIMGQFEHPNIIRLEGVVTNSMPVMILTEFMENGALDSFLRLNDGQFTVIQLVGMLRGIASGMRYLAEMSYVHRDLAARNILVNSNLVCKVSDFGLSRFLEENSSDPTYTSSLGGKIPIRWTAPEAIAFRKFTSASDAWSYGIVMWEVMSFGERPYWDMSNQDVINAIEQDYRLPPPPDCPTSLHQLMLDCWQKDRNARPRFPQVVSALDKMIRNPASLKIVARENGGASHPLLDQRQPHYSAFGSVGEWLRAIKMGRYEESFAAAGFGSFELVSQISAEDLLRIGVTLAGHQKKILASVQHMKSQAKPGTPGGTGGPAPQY
CYP2C9 act = CYP2C9 (human) activation; recombinant CYP2C9, luciferin-H conversion, luminescence; hits give high values; factor 1 = untreated enzyme, 0 = blocked; activation factor at 5 µM; P11712; 1.4% of 96,000 active;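 active = activation factor of 2 or more for CYP2C9 at a 5 µM dose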
CYP2C9 inhib = blocks human cytochrome P450 2C9; inhibition, % at 5 µM; CYP2C9 Supersomes, luciferin-H conversion, luminescence; 20% of 96,000 active; P11712; AID 777;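 active = blocking of liver enzyme CYP2C9 beyond about 50% at 5 µM, limit read from the data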
CYP2C19 inhib = inhibitors of human CYP2C19; inhibition, % at 5 µM; CYP2C19 Supersomes, luciferin-H EGE luminescence, 30 min; 21% of 96,000 active;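 active = CYP2C19 inhibition above a set limit at 5 µM in the primary screen, cut at about 50% in these data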
CYP2C19 act = increases human CYP2C19 enzyme activity; P33261; recombinant CYP2C19, luciferin-H EGE luminescence; hits give high values; 0 = fully inhibited enzyme, 1 = untreated enzyme; activation factor at 5 µM; 96,000 tested, under 10 active; AID 1025;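 active = activation factor of at least 2 at 5 µM in the primary screen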
Numbers stand for hits; . = inactive; / = no result shown.

SMILES	EphB4 antag	CYP2C9 act	CYP2C9 inhib	CYP2C19 inhib	CYP2C19 act
O=C(Nc1cccc(F)c1)c1ccc(S(=O)(=O)NCC2CCCO2)cc1 (configuration not stated)	.	.	56	.	.
O=C(Nc1ccc(Cl)cc1Cl)C1=Cc2ccccc2OC1	.	.	.	.	.
O=C(C1CCCN(Cc2cccs2)C1)N1CCCCCC1 (configuration not stated)	.	.	.	.	.
O=C(NCc1ccc2c(c1)OCO2)c1cc2ccccc2o1	.	.	89	.	.
CC1=CC(C)(C)Nc2ccc(OC(=O)CN3C(=O)c4cccc5cccc(c45)C3=O)cc21	.	.	.	.	.
COc1ccc(N=C2SC(C(N)=O)CC(=O)N2CCc2ccc(OC)c(OC)c2)cc1 (configuration not stated)	.	.	.	63.9	.
O=C(c1ccc(F)cc1)N1CCN(C2CC3CCC2C3)CC1 (configuration not stated)	.	.	.	76	.
O=C(NCCc1ccc(Cl)cc1)C1CCN(S(=O)(=O)c2ccc(-n3cnnn3)cc2)CC1	.	.	.	.	.
CCn1c(=NC(=O)CN2C(=O)CCC2=O)sc2c(C)cc(C)cc21	.	.	.	.	.
O=C(Nc1ccccc1)c1nnsc1S(=O)c1ccc(Cl)cc1 (configuration not stated)	.	.	64	.	.
CCC1CCCCN1C(=O)CSc1nc2ccsc2c(=O)n1Cc1ccccc1 (configuration not stated)	.	.	70	50	.
O=C1c2ccccc2S(=O)(=O)N1Cc1cc(=O)n2ccsc2n1	.	.	.	.	.
Clc1ccc(Nc2ncn[nH]2)cc1	.	.	.	.	.
N#C/C(=C/N1CCOCC1)c1ccccc1	.	.	.	53	.
Cc1csc(SCC(=O)Nc2ccccn2)n1	.	.	.	.	.
CCCCn1c(SCC(=O)OC)nc2c1c(=O)n(C)c(=O)n2C	.	.	.	.	.
CCOC(=O)c1cnc2c(C(F)(F)F)cccc2c1N1CCOCC1	.	.	.	68	.
Cc1ccsc1/C=C1\CCc2ccccc2C1=O	.	.	87	93	.
CN(C)C(=O)COC(=O)[C@H](Cc1ccccc1)NC(=O)c1ccco1	.	.	.	.	.
c1ccc(N2CCN(c3ncnc4scc(-c5cccs5)c34)CC2)cc1	.	.	97	96	.
COc1cccc(-n2ccnc2SCC(=O)NCc2ccccc2)c1	.	.	.	95.5	.
COC(=O)c1ccc(C(=O)OC)c(NC(=O)CN(c2ccc3c(c2)OCO3)S(C)(=O)=O)c1	.	.	76.1	88.9	.
COc1cccc(-n2nc(C(=O)O)c3ccccc3c2=O)c1	/	.	.	50	.
COCCCNCCCCOc1c(Cl)cc(C)cc1Br	.	.	.	.	.
Cn1c(CCN2CCCCC2)nc2cc(NS(=O)(=O)c3ccc(F)cc3)ccc21	/	.	.	.	.
SMILES	EphB4 antag	CYP2C9 act	CYP2C9 inhib	CYP2C19 inhib	CYP2C19 act
CC(C)(C)C(=O)CN1C(=O)C2(OCCO2)c2ccccc21	.	.	.	.	.
CCOc1cc(C2C(C(=O)N3CCCCC3)=C(C)NC3=C2C(=O)CC(C)(C)C3)ccc1O (configuration not stated)	.	.	.	.	.
CCCCCC(O)(CCCCC)C(=O)NNc1ccccc1	.	.	.	.	.
Cc1ccccc1CSCCNC(=O)CN(c1ccc2c(c1)OCO2)S(C)(=O)=O	.	.	56	64	.
CCCCn1c(SCc2nnc(-c3ccccc3)o2)nc2c1c(=O)n(C)c(=O)n2C	.	.	77	64	.
Cn1c(C2CC(=O)N(Cc3ccccc3)C2)nc2ccccc21 (configuration not stated)	.	.	.	76	.
CC(=O)N1CCN(c2ccc(NCc3ccccc3)cc2)CC1	.	.	.	.	.
CC(C)CCOP(=O)(c1ccc(N(C)C)cc1)C(O)c1ccccc1F (configuration not stated)	.	.	.	74	.
COc1ccc(OCCCC(=O)Nc2ccc3c(c2)OCCO3)cc1	.	.	86.1	76.3	.
CCCSCCCNC(=O)Cn1cc2c(n1)CCC(C)C2 (configuration not stated)	.	.	.	50.8	.
O=C(c1ccco1)N1CCN(S(=O)(=O)c2cccs2)CC1	.	.	.	87.7	.
CC(C)C(NC(=O)C1CCC(C(C)(C)C)CC1)C(=O)NCc1cccnc1 (configuration not stated)	.	.	51.1	52.0	.
COc1ccc(-c2noc(CCC(=O)NC3CCCCC3)n2)cc1OC	.	.	79	87	.
CC(C)(NO)/C(=N/O)c1ccc(Br)cc1	.	.	.	64.2	.
CCS(=O)(=O)NCCCc1ccccc1	.	.	.	.	.
Cc1ccc(NC(=O)N2CCOCC2)c(C)c1	.	.	.	.	.
C/C(=N\NC(=O)c1ccc(Br)cc1)C1C(=O)c2ccccc2C1=O	.	.	.	.	.
COc1cccc(NC(=O)CSc2nc(C)cs2)c1	.	.	.	82	.
Cc1ccc(S(=O)(=O)NCCCCCC(=O)Nc2nccs2)cc1	.	.	80	74	.
Cn1c(=O)c2c(nc(SCC(=O)O)n2Cc2cc3c(cc2Cl)OCO3)n(C)c1=O	.	.	.	.	.
CCOC(=O)c1nnn(-c2nonc2-n2cccc2)c1CCl	.	.	68.2	.	.
COC(=O)c1nnn(-c2nonc2N)c1-c1cccs1	.	.	.	.	.
Cc1ccc(CN2C(=O)CCC2(C)C(=O)NCc2cccnc2)cc1 (configuration not stated)	.	.	.	.	.
C=CCSc1nc2sc(-c3ccccc3)cc2c(=O)n1N	.	.	50.5	.	.
COc1ccc(/C=C2\CCc3ccccc3C2=O)cc1Cn1nc(C)cc1C	.	.	53	90	.
SMILES	EphB4 antag	CYP2C9 act	CYP2C9 inhib	CYP2C19 inhib	CYP2C19 act
CCCOc1ccc(Cn2c(=O)oc3ccc(C)cc32)cc1OC	.	/	/	/	/
Cc1cc(C(=O)CN2C(=O)c3ccccc3S2(=O)=O)c(C)n1CC1CCCO1 (configuration not stated)	/	.	.	.	.
COc1ccc(C2/C(=C(/O)c3ccccc3)C(=O)C(=O)N2CCN2CCOCC2)c(OC)c1 (configuration not stated)	.	.	.	.	.
COc1ccccc1C(c1nnnn1C(C)(C)C)N1CCCCCC1 (configuration not stated)	.	.	77	52	.
Nc1ccc(N2CCN(C(=O)c3cccs3)CC2)cc1	.	.	70.7	97.3	.
Cc1ccccc1Nc1nc(-c2sc(NC(=O)c3ccco3)nc2C)cs1	.	.	.	.	.
Cc1[nH]n2c(=O)cc(Cc3ccccc3)nc2c1C#N	.	.	77	.	.
COC(=O)C1(CCSC)NC(c2ccccc2OC)C2C(=O)N(C)C(=O)C21 (configuration not stated)	.	.	.	.	.
O=C(CCCOc1ccccc1)Nc1cccnc1	.	/	/	/	/
CCN(CC)CC(C)CNC(=O)CC(C(=O)N1CCc2ccccc21)n1ccnc1 (configuration not stated)	.	/	/	/	/
COc1ccc(OC)c(S(=O)(=O)N2CCN(C34CC5CC(CC(C5)C3)C4)CC2)c1	.	.	.	.	.
Cc1cc2oc(=O)cc(CN3CCC(C)CC3)c2c(C)c1Cl	.	.	.	.	.
CCOC(=O)CC(=O)CSc1nc(-c2ccc3c(c2)OCO3)cc(C(F)(F)F)c1C#N	.	.	52.7	.	.
COCCNC(=O)c1ccc(C)c(S(=O)(=O)Nc2ccc(C)cc2)c1	.	.	.	.	.
Cc1c(C#N)c2ccccc2n1CC(=O)NCC1CCCO1 (configuration not stated)	.	.	.	.	.
COc1ccc(N(CC(=O)Nc2ccc3c(c2)OCO3)S(=O)(=O)c2c(C)nn(C)c2C)cc1	.	.	79	.	.
CCOC(=O)c1ccc(Nc2cc(C)nc(-c3ccccc3O)n2)cc1	/	.	57	.	.
CSc1nc(-c2ccccc2)nn1S(=O)(=O)c1ccccc1	.	/	/	/	/
